# Measurements: the OligoGym collection
# Target: NKPD1
# Experiment: pooled miR-30 sensor sort-seq; sequence = guide strand
# Conditions: shRNA
# Note: reference of the scale not given here.
row,Sequence,sensor-assay potency score (higher = more potent)
1,TTGAGCGCGCTGACGGCTCGGA,-0.211
2,TTGAGCAGGCTGCCGCTCGGGC,-0.937
3,TCGCACATGAAACCCAGCTGGC,-0.962
4,TTGTCGCGGAAAACGTCCCAGA,-1.15
5,TACTCGTAGAGGCAGTCGCGCT,-1.54
6,TAGATCTCCAGGAAGCACAGGA,0.323
7,AAAAGGAACTGCACGTTCCTGC,-0.361
8,TACAACAGGTCGTCGCGGCTCT,-0.332

# Target: NLGN1
# Experiment: as above
# Conditions: shRNA
row,Sequence,sensor-assay potency score (higher = more potent)
1,TAAATTTCCAGTACCTTCCATA,-0.487
2,TTTATTTCACACAATGACCAGT,0.0352
3,TTGCTCGTTGAAAAAGTCCTTT,-0.525
4,TGAGGTACCAACTCCAACCAGA,0.0181
5,TTGTTGTTTGGGATCATCCTGC,0.229
6,TTGTTGTAGAGGTATACTGAGA,-1.34
7,TAGCATTGGACTAATAGTCATT,-0.504
8,TTGGTATGAATGAATTTCGTGT,-0.285
9,TATCTGAAACATTGCAACCAAC,-1.43
10,TTGGTCAACAAGTTCTTTGTAA,0.00294
11,TAACATTATATCATAGTTGAGA,-0.468

# Target: NLRP2
# Experiment: as above
# Conditions: shRNA
row,Sequence,sensor-assay potency score (higher = more potent)
1,TTTTTGAACACCACTCTCTGGA,0.671
2,TACAACTTATGTCGCATCGCAG,-0.571
3,TATTTCTTTGAACTGAGCCATC,-1.26
4,TTTTTCTTCTATTTCTTCCAGC,-0.106
5,TTTCTCAGTATCAATAATCAGT,-0.723
6,AAGTCATCTATTTTCAACCTGA,0.0295
7,TTCTGTTTTGAAGCGCTCCAGC,-0.763
8,TATACCTGCACCTATTGTCTTT,-0.461
9,TTTCTGTAAACGCTTGTGCTTC,-0.408
10,TTCGTCTTCAATATATACCTGC,0.466
11,TTACAGTCTTGTGACCTCGAAG,-1.08
12,TTCAATATATACCTGCACCTAT,-0.184

# Target: NLRP3
# Experiment: as above
# Conditions: shRNA
row,Sequence,sensor-assay potency score (higher = more potent)
1,TAGATCCACATGGTCTGCCTTC,-0.905
2,TTCTCATAAAGGTCTCTCCTGT,-0.131
3,TTCTCTGTCTGACCCCTCGGGA,-1.19
4,TCAAACAGCAACTCCATCTTAA,-0.477
5,TTGGCTTTCACTTCAATCCATT,-0.825
6,TTGTCTAATTCCAACACCTGAA,-0.802
7,TTACAAATAGAGATTCTCGAAA,-0.224
8,TTTTGGAACAGGTTCATCCTCA,-0.144
9,TTGAAGTCGATCATTAGCGTGG,0.548
